This note sets out measurements from ChEMBL document CHEMBL3988442, “University of Dundee, Small-Polar-MMV Screening Library” (2021).

In all, about 48,000 compounds went through this assay and about 13,000 (27%) showed an effect of 50% or more. The list shows a part of the results.

The subject of the assay is Wolbachia pipientis. As to the kind of experiment: Anti-Wolbachia Cell-Based Screen. Type of assay: functional. The arrangement: scale not given: in the data most compounds retested in dose-response had high values. Particulars: 5 µM.
`O=C(NC1CCN(CC2CC2)C1)c1ccc(N2CCC(O)CC2)cc1` (stereo not given): the “Percent Effect” value is -2.601%. The result for `Cc1nnc2n1CCN(C(=O)c1cnc(C3CC3)s1)C2` reads 2.098%; that for `Cc1nc2c(c(C)c1CC(=O)Nc1ccnn1C(C)C)c(=O)[nH]n2C`, -7.188%; that for `CCOCCNC(=O)Nc1ccc(OCc2noc(C3CC3)n2)cc1`, -0.9885%. With `CC(=O)N1CCc2nc3sc(C(N)=O)c(N)c3c(C(F)(F)F)c2C1`, the “Percent Effect” value is 0.4865%.

For `CS(=O)(=O)c1ccccc1N[C@@H]1c2ccccc2C[C@@H]1O`, the “Percent Effect” value is -8.17%.

Regarding `Cn1nc2c(cc1=O)CN(Cc1nc(-c3ccoc3)no1)CC2`, the “Percent Effect” value came out at -6.043%.

Take `COc1ccc2c(=O)n(CC3CCCN(C)C3)ccc2c1OC` (stereo not given): the “Percent Effect” value was -1.973%.

For the compound `COc1cccc(N2CCN(C(=O)C(O)c3ccccc3Cl)CC2=O)c1` (stereo not given), the “Percent Effect” value was 0.2128%. With `Cc1noc(C)c1CN1C(=O)[C@H]2CC[C@@H]1CN(Cc1cccc(O)c1)C2` the figure was -12.83%; with `O=C(NCc1ccccn1)[C@H]1COC[C@H]2CN(c3ncccn3)C[C@H]21.O=C(O)C(F)(F)F.O=C(O)C(F)(F)F`, 6.701%.

Regarding `CN(C)c1ccc(C(=O)N2CCCC2c2ccc(Cl)cc2)nn1` (stereo not given), the “Percent Effect” value was -0.3166%. In the case of `OCC1CCCN1c1cc(N2CCC(OC3CCCC3)CC2)ncn1` (stereo not given), the “Percent Effect” value is 10.66%.

Consider `Cn1ncc(N2CCOC(CCNC(=O)N3CCCCC3)C2)cc1=O` (stereo not given), for which the “Percent Effect” value was 104.2%. Take `CCn1ccc(NC(=O)CCc2c(C)nn(C)c2C)n1`: the “Percent Effect” value came to 89.06%. In the case of `O=C(c1cccc(F)c1F)N1CCn2c(nnc2C(F)(F)F)C1`, the “Percent Effect” value was found to be -8.426%.

As to `Cc1nccn1CCC1CCN(c2ncccn2)CC1`, the “Percent Effect” value is given as -9.43%.

On to `Cc1cc2c(o1)CC(C)(C)CC2NC(=O)CNC(=O)C1CC1` (stereo not given), for which the “Percent Effect” value is reported as 15.35%. The result for `CC(C)CCN1CCN(c2ncnc3nc(N)ccc23)CC1` reads 6.537%; that for `CCc1ccc(S(=O)(=O)Nc2c(C)cccc2C(=O)O)s1`, -3.804%.

Turning to `O=S1(=O)c2cccnc2OC(COc2ccccc2)CN1CC1CC1` (stereo not given), the “Percent Effect” value came to 113.6%. The result for `Cc1nccn1[C@@H]1CC[C@@H](NC(=O)Cn2c(C)nc3ccccc32)[C@H]1O` reads 99.52%.

For `O=C(Nc1nc(-c2ccccc2)ns1)N1CCC(F)CC1`, the “Percent Effect” value was -10.12%. `CN1Cc2nc[nH]c2C[C@H]1C(=O)NC1CCCCC1`: the “Percent Effect” value is 0.3029%. With `Cc1ccc(N2CCN(c3ccccc3C)CC2C)nn1` (stereo not given) the figure was -2.059%; with `CS(=O)(=O)NCc1cncc2c1CCN(C(=O)c1cccnc1)C2.Cl.Cl`, 94.15%. Take `CN1CCN(C(=O)[C@H]2CC[C@@H]3[C@@H](CCN3Cc3nccs3)O2)CC1`: the “Percent Effect” value was found to be 100.9%. The result for `CC1COCCN1C(=O)NCCn1ccnc1` (stereo not given) reads 4.662%; that for `CN1C(=O)C[C@@H]2[C@@H]1CCN2C(=O)c1ccc[nH]1`, -0.2597%. Consider `Cc1c[nH]c(C2CCCN(Cc3cccc(C(=O)O)c3)C2)n1` (stereo not given), for which the “Percent Effect” value was 79.24%. The result for `COc1ccc(-c2noc(CN3CC(n4cc(C)cn4)C3)n2)cc1` reads 101.6%; that for `CCn1cc(S(=O)(=O)N2CCC(C3CCCCN(C)C3=O)CC2)c(C)n1` (stereo not given), 91.1%. For `CN(C)CC1CN(CCOc2cccc(C#N)c2)CCO1` (stereo not given), the “Percent Effect” value is recorded as 0.1863%. On to `CCN(CC)CCCN1CCN(c2nc(C)cnc2C)CC1`, for which the “Percent Effect” value is 20.67%. The result for `CC(=O)N1CCCN(C(=O)Nc2ccccc2N2CCOC2=O)CC1` reads -24.88%; that for `CSc1ccccc1NC(=O)CCC(=O)N(C)C1CCN(C)CC1`, 6.723%; that for `CC(=O)N1CCC(c2cc(C(F)(F)F)n3ccnc3n2)CC1`, 1.424%. The result for `Cc1cnn(CCC(=O)N2CCCN(c3cccnn3)CC2)c1` reads 7.961%; that for `CCC(Nc1nnnn1-c1ccccc1)C(=O)Nc1ccccc1C` (stereo not given), -5.481%. As to `OC(COCc1ccc(Cl)cc1)CN1CCC(c2ccn[nH]2)CC1` (stereo not given), the “Percent Effect” value is -1.567%. Regarding `COCC(C)N(C)C(=O)NC1CCN(S(C)(=O)=O)CC1` (stereo not given), the “Percent Effect” value was 2.159%. In the case of `CNc1cc(C2CCCN2C(=O)CCc2cnn(C)c2C)ccn1` (stereo not given), the “Percent Effect” value is reported as 114.3%. As to `Cl.Cl.O=C([C@@H]1CSCN1)N1CCC2(CC1)CNCc1ccccc12`, the “Percent Effect” value is listed as -5.878%. Consider `CN(C)c1cc(C2CCCN(C(=O)c3ccc(=O)[nH]n3)C2)ccn1` (stereo not given), for which the “Percent Effect” value was 139.8%.

In the case of `COc1ccc(Cc2ncc3c(n2)CN(C(=O)C(C)(C)C)C3)cc1`, the “Percent Effect” value is recorded as -16.53%. Consider `c1cnn(CC2CCN(c3nc(C4CC4)nc4c3CCNCC4)CC2)c1`, for which the “Percent Effect” value is listed as 9.099%. As to `CN(C)c1ccccc1C(=O)N1C[C@@H](CN2CCC(O)CC2)[C@@H](CO)C1`, the “Percent Effect” value is -115.2%. `O=c1cc(N2CCNCC2)cnn1Cc1noc(C2CCCC2)n1`: the “Percent Effect” value was found to be 5.676%. With `O=C(Cn1cccc2cc(-c3ccc(F)cc3)nc1-2)N1CCC(O)CC1` the figure was 121.3%; with `CCc1n[nH]c(C2CN(C(=O)Cc3cccs3)CCO2)n1` (stereo not given), 122.2%. With `c1ccc2oc(N3CCCCC3Cn3cncn3)nc2c1` (stereo not given) the figure was -11.74%; with `CC(=O)N1CCC(Oc2ccc(C#N)cc2)CC1`, -9.565%; with `CCc1ccccc1OCCN1CCC(NS(C)(=O)=O)CC1`, 2.392%. The result for `CC(C)c1nc(CN(C)C(=O)Cn2nc3ccccc3n2)no1` reads -13.5%; that for `Cc1cc(CN2CCN(CC(O)C(C)(C)C)CC2)no1` (stereo not given), -2.656%; that for `CCN(CCCNC(=O)c1cc2cccc(F)c2o1)S(C)(=O)=O`, 13.88%. As for `NS(=O)(=O)c1ccc(C(=O)N2CCCC2c2ccccc2)o1` (stereo not given), the “Percent Effect” value is 114.9%.

On to `NC1C=C(C(F)(F)F)NC=C1c1ccc(Cl)cc1` (stereo not given), for which the “Percent Effect” value is recorded as 102.6%.

Consider `c1cnnc(NCC2CN(CCn3cccn3)CCO2)c1` (stereo not given), for which the “Percent Effect” value is -18.13%.

With `Cc1ccc(CN2CCc3c(nnn3C)C2COCc2ccccc2)s1.O=C(O)C(F)(F)F` (stereo not given), the “Percent Effect” value was -9.551%. In the case of `Cc1cnn(CC(C)NCc2csc(-c3ccsc3)n2)c1` (stereo not given), the “Percent Effect” value is listed as 2.803%. The result for `CN(Cc1noc2c1CCCC2)C(=O)C1CCOc2ccccc2C1` (stereo not given) reads -27.45%. In the case of `Cc1noc(C)c1CNC(=O)c1cn(CCC2CCCCN2)nn1` (stereo not given), the “Percent Effect” value is -0.3777%. With `Cc1ccc(C(=O)O)cc1NC(=O)C1CC=CC1` the figure was -2.837%; with `CC(C)c1nn(C)c(N(C)C)c1CNCc1cccc(CN(C)C)c1.Cl`, -0.8074%.
